Assay results: PubChem BioAssay
Potency and affinity values are given separately. Records with an inconclusive call do not appear. Activity calls are given as the source filed them.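 How the source made its calls, unless noted: active means a dose-response fit showing signal loss, with half-maximal concentration no higher than twice the top tested dose; inconclusive means flat fit between 30% and 70% signal loss, or poor fit; inactive means the rest.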

What was measured:
[1] = fungal growth arrest, C. neoformans – Alamar Blue, cherry-picks, dose response (AID 686998;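 active means falling signal with fitted half-maximal potency no higher than twice the top valid tested dose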)
[2] = C. neoformans lysis by adenylate kinase leakage – AK release luminescence, cherry-picks, dose response (AID 687000;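 active means fitted dose curve reaches 40% lysis signal rise at or below the highest valid concentration tested for that sample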;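 further: luminescent detection of adenylate kinase leaking from lysed yeast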)
[3] = viability loss in HepG2 hepatoma cells – cell-based, cherry-picks, set 2, cytotoxicity control, dose response (AID 687002)
[4] = viability loss in HeLa cells – cell-based, ATP luminescence, cherry-pick samples, cytotoxicity control, dose response (AID 687004;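 active means a fitted half-maximal concentration no higher than twice the top valid tested dose, with signal falling as cells die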)

Measured: outcome

Cc1noc(C)c1S(=O)(=O)Nc1ccc2c(c1)CC(=O)N([C@@H](C)CO)C[C@H](C)[C@@H](CN(C)S(=O)(=O)c1cn(C)cn1)O2
inactive: all assays above

COc1ccc(S(=O)(=O)Nc2ccc3c(c2)C(=O)N([C@@H](C)CO)C[C@H](C)[C@@H](CN(C)C)OCCCC[C@H](C)O3)cc1
inactive: all assays above

Cc1ccc(NC(=O)C2(C)CCN2C(=O)C2CCCCC2)cc1C (stereo not given)
inactive: all assays above

CC(C)NC(=O)NCC[C@@H]1CC[C@@H](NC(=O)CN(C)C)[C@@H](CO)O1
inactive: all assays above

O=C(CN(c1ccccc1)S(=O)(=O)c1ccc(F)cc1)NC1CCS(=O)(=O)C1 (stereo not given)
inactive: all assays above

CC(C)NC(=O)N[C@H]1CC[C@@H](CCNC(=O)C2CC2)O[C@@H]1CO
inactive: all assays above

CC(=O)N1[C@H](CO)[C@H](c2ccc(-c3ccccc3)cc2)[C@H]1CNC(=O)C1CC1
inactive: all assays above

COCCNC(=O)C[C@@H]1C[C@H]2c3cc(NC(=O)C4CCC4)ccc3O[C@H]2[C@@H](CO)O1
inactive: all assays above

COc1ccc(NC(=O)c2noc(C(C)C)c2[N+](=O)[O-])cc1
inactive: all assays above

CCCN(C)C[C@@H]1OCCCC[C@H](C)Oc2ccc(NS(=O)(=O)c3ccc(C)cc3)cc2C(=O)N([C@H](C)CO)C[C@@H]1C
inactive: all assays above
